Common to all, as to assay: NCI-60 one-dose screen, 48 h (100 = growth as untreated, 0 = no growth, -100 = all killed)
Holding throughout (conditions): 10 µM

For assay [1], the system named is NCI-H23 lung.
For assay [2], the system named is NCI-H226 lung.
For assay [3], the system named is NCI-H322M lung.
In assay [4] the test system is HOP-62 NSCLC.
Assay [5] deals with NCI-H460 lung.
Assay [6] deals with HOP-92 NSCLC.
The test system of assay [7] is NCI-H522 lung.
Assay [8] has as its system A549/ATCC NSCLC.
In assay [9] the test system is 786-0 renal.
Assay [10] has as its system COLO 205 colon.
Assay [11] relates to DU-145 prostate.
Assay [12] deals with K-562 leukemia.
The test system of assay [13] is MALME-3M melanoma.
In assay [14] the test system is MDA-MB-231 breast.
The subject of assay [15] is RXF 393 renal.
Assay [16] has as its system SF-268 CNS.
Assay [17] has as its system SF-295 CNS.
In assay [18] the test system is SF-539 CNS.
Assay [19] relates to UACC-257 melanoma.
Assay [20] has as its system M14 melanoma.

About 83,000 compounds went through this panel and 20% of them were active in at least one assay; those are over-represented in the sample as a whole.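 Single-concentration screen, 48 h exposure, 96-well plates. Endpoint: percent growth. Below 10 = active.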 Values without a mark were called inactive. Activity calls are given as the source filed them.

Among the data in PubChem BioAssay (NCI) are growth values, retold here.

As for `COc1ccc(NC(=O)Nc2ccc(OCC(=O)N=Nc3c(O)[nH]c4ccc([N+](=O)[O-])cc34)cc2)cc1`, the growth is 59.5% in assay [1]; 62.7% in assay [2]; 91.2% in assay [3]; 40.7% in [4]; 74% in assay [5]; 53.5% in [6]. For the same compound, the growth in assay [7] is 0.434% (active); in assay [8] it was 99%; in [9], 73.1%; in assay [10] it was 112%; in assay [11], 91%; in assay [12], 95.7%. For the same compound, the growth is 94.5% in [13]; 56% in assay [14]; 107% in assay [15]; 63.7% in [16]; 100% in [17]; 73.3% in assay [18]. Moreover, the growth was 107% in assay [19] and 118% in assay [20].
In the case of `N#Cc1c(NC(=O)c2ccc(C(F)(F)F)c(Cl)c2)sc2c1CCC(=O)C2`, the growth was -60.9% (active) in [1]; -26.4% (active) in assay [2]; 39.7% in [3]; -56.5% (active) in assay [4]; -10.1% (active) in assay [5]; -55.3% (active) in assay [6]. The growth in assay [7] is -71.2% (active); in assay [8] it was 19.3%; in [9] it was -48.2% (active); in [10], -94% (active); in assay [11], 19.5%; in assay [12], 0.454% (active). In addition, the growth was -56.9% (active) in assay [13]; -87.5% (active) in assay [14]; -86.3% (active) in [15]; -22.7% (active) in assay [16]; -88.9% (active) in [17]; -87.6% (active) in assay [18]. Further, the growth in [19] was -23.3% (active); in assay [20], -68.8% (active).
Take `O=C(c1ccccc1)n1ccc(-c2cc3cc(Br)ccc3oc2=O)n1`: the growth in [1] was 19%; in assay [2], 27.5%; in assay [3] it was 31.1%; in assay [4] it was 20%; in [5] it was 9.4% (active); in assay [6] it was 34.7%. Besides, the growth in assay [7] was 1.16% (active); in assay [8], 33.9%; in assay [9], 16.1%; in assay [10], 11%; in [11], 37.3%; in assay [12], 19.9%. In addition, the growth was 36.8% in [13]; 32% in assay [14]; 45.2% in assay [15]; 36.5% in assay [16]; 24.4% in [17]; 10.5% in [18]. Besides, the growth in assay [19] is 2.91% (active); in assay [20], -4.71% (active).
For the compound `CN1C(=O)/C(=C/c2ccc3ncsc3c2)NC1=NC12CC3CC(CC(O)(C3)C1)C2`, the growth in assay [1] was -21.1% (active); in [2], -1.04% (active); in assay [3], 9.71% (active); in assay [4], 16.7%; in assay [5], 9.92% (active); in [6], 22.1%. Further, the growth was -46.8% (active) in assay [7]; 16.7% in assay [8]; 11.1% in assay [9]; -37.9% (active) in assay [10]; 12.2% in [11]; 11.9% in assay [12]. Besides, the growth in assay [13] was -15% (active); in assay [14], 0.441% (active); in assay [15], -22.7% (active); in [16], 24.5%; in assay [17], 14.1%; in assay [18], -32.1% (active). Moreover, the growth in assay [19] is -17% (active); in [20], 36.9%.
On to `CO[C@@H]1CSSC1Cn1nc(-c2ccc(Oc3ccccc3)cc2)c2c(N)ncnc21` (stereo not given in full), for which the growth in [1] was 46.4%; in assay [2] it was 31.1%; in assay [3], 63%; in assay [4] it was 86.4%; in assay [5] it was 16.5%; in assay [6], 35.9%. The growth is 1.33% (active) in assay [7]; 35.7% in assay [8]; 45.3% in assay [9]; 52% in assay [10]; 49.8% in assay [11]; 4.87% (active) in [12]. The growth in assay [13] was 8.55% (active); in assay [14], 52.1%; in [15], 28.8%; in assay [16] it was 39.5%; in [17] it was 47.8%; in assay [18], 44.1%. Further, the growth in assay [19] is 10.9%; in [20] it was -90.6% (active).
`COc1ccc(-c2ccc(/C=N/NC(=O)c3[nH]c4ccc(Br)cc4c3-c3ccccc3)o2)cc1`: the growth in assay [1] was 50%; in [2] it was 44.1%; in [3] it was 70.4%; in assay [4], 47.2%; in assay [5] it was 16.8%; in assay [6] it was 85.9%. The growth in assay [7] was -44.1% (active); in assay [8], 42.5%; in assay [9], 34.9%; in assay [10] it was 63.1%; in [11], 75.5%; in [12] it was 10.5%. In addition, the growth in [13] is 47%; in [14] it was 52.6%; in assay [15], 16.8%; in assay [16], 37.9%; in assay [17], 4.48% (active); in assay [18] it was -14.1% (active). Besides, the results for the growth in [19] and in [20] were 63.2% and 17%, respectively.
As for `C/C(=C\CC/C=C(\C)CC/C=C(\C)CC[C@@H](O)C(C)(C)O)CC/C=C(\C)CC[C@@H](O)C(C)(C)O`, the growth was 31.8% in assay [1]; 38.8% in assay [2]; 98.1% in assay [3]; 96.6% in assay [4]; 32% in assay [5]; 26% in assay [6]. Moreover, the growth is 21.8% in [7]; 26.1% in assay [8]; 47.4% in assay [9]; 41.9% in [10]; 63.7% in assay [11]; 10.4% in assay [12]. For the same compound, the growth was 44.8% in [13]; 61.4% in assay [14]; 16.5% in assay [15]; 57.5% in assay [16]; 9.52% (active) in assay [17]; 43% in assay [18]. In addition, the growth in [19] was 21.1%; in assay [20] it was 22.7%.
